Reference: PubChem BioAssay
Active and inactive are the calls of the source.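 How the source made its calls, unless noted: active means normalized viability below 100% at a tested concentration; inactive means the rest.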

Legend:
[1] = ovarian cancer cell viability with rucaparib, profiling panel, oncology-focused library, rucaparib conditional (AID 1508598); details: patient-derived ovarian cancer cells, CellTiter-Glo viability, 144 h, hits give low values
[2] = biological target: NAD(+) hydrolase SARM1 (Homo sapiens) (UniProt Q6SZW1); assay: SARM1 TIR NADase inhibitors, cell lysate, NAD-Glo luminescence (AID 1508614;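 active means compound whose remaining NAD level is above about 45 nM, limit read from the data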;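 further: higher remaining NAD means stronger inhibition of SARM1 NADase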); details: SAM-TIR HEK293T lysate NADase, at 1 µM, hits give high values
NAD(+) hydrolase SARM1 (Homo sapiens), sequence (Q6SZW1 whole entry, looked up): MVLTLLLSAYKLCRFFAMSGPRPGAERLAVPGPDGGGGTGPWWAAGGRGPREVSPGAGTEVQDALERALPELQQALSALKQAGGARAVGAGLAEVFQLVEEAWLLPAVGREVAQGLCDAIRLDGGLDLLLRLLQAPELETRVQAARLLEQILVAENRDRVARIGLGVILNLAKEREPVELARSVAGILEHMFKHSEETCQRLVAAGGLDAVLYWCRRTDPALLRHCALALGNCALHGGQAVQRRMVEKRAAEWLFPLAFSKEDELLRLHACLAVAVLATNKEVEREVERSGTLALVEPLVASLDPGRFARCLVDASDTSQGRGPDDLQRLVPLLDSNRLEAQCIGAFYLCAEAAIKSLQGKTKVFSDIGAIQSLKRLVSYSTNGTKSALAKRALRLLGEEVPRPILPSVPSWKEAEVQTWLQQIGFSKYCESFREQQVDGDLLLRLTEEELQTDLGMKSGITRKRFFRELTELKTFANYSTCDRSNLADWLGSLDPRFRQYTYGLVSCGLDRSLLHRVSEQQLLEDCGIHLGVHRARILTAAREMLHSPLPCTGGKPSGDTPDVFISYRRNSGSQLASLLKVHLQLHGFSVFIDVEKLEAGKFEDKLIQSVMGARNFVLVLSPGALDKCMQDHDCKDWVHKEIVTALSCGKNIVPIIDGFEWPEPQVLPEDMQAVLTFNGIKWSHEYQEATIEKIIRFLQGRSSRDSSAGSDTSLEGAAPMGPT

[3] = at 0.000305 µM, OCI-C5x cells, with rucaparib 10 µM, 100% = cells with rucaparib alone
[4] = at 0.000305 µM, OCI-C5x cells, without rucaparib
[5] = at 0.000305 µM, OCI-P5x cells, with rucaparib 20 µM, 100% = cells with rucaparib alone
[6] = at 0.000305 µM, OCI-P5x cells, without rucaparib
[7] = at 0.00122 µM, OCI-C5x cells, with rucaparib 10 µM, 100% = cells with rucaparib alone
[8] = at 0.00122 µM, OCI-C5x cells, without rucaparib
[9] = at 0.00122 µM, OCI-P5x cells, with rucaparib 20 µM, 100% = cells with rucaparib alone
[10] = at 0.00122 µM, OCI-P5x cells, without rucaparib
[11] = at 0.00488 µM, OCI-C5x cells, with rucaparib 10 µM, 100% = cells with rucaparib alone
[12] = at 0.00488 µM, OCI-C5x cells, without rucaparib
[13] = at 0.00488 µM, OCI-P5x cells, with rucaparib 20 µM, 100% = cells with rucaparib alone
[14] = at 0.00488 µM, OCI-P5x cells, without rucaparib
[15] = at 0.0195 µM, OCI-C5x cells, with rucaparib 10 µM, 100% = cells with rucaparib alone
[16] = at 0.0195 µM, OCI-C5x cells, without rucaparib
[17] = at 0.0195 µM, OCI-P5x cells, with rucaparib 20 µM, 100% = cells with rucaparib alone
[18] = at 0.0195 µM, OCI-P5x cells, without rucaparib
[19] = at 0.0781 µM, OCI-C5x cells, with rucaparib 10 µM, 100% = cells with rucaparib alone
[20] = at 0.0781 µM, OCI-C5x cells, without rucaparib
[21] = at 0.0781 µM, OCI-P5x cells, with rucaparib 20 µM, 100% = cells with rucaparib alone
[22] = at 0.0781 µM, OCI-P5x cells, without rucaparib
[23] = at 0.313 µM, OCI-C5x cells, with rucaparib 10 µM, 100% = cells with rucaparib alone
[24] = at 0.313 µM, OCI-C5x cells, without rucaparib
[25] = at 0.313 µM, OCI-P5x cells, with rucaparib 20 µM, 100% = cells with rucaparib alone
[26] = at 0.313 µM, OCI-P5x cells, without rucaparib
[27] = at 1.25 µM, OCI-C5x cells, with rucaparib 10 µM, 100% = cells with rucaparib alone
[28] = at 1.25 µM, OCI-C5x cells, without rucaparib
[29] = at 1.25 µM, OCI-P5x cells, with rucaparib 20 µM, 100% = cells with rucaparib alone
[30] = at 1.25 µM, OCI-P5x cells, without rucaparib
[31] = at 5 µM, OCI-C5x cells, with rucaparib 10 µM, 100% = cells with rucaparib alone
[32] = at 5 µM, OCI-C5x cells, without rucaparib
[33] = at 5 µM, OCI-P5x cells, with rucaparib 20 µM, 100% = cells with rucaparib alone
[34] = at 5 µM, OCI-P5x cells, without rucaparib

COc1cc(=C2C=c3ccccc3=N2)[nH]/c1=C\c1[nH]c(C)cc1C
active: viability [1, 5] 81.8% | viability [1, 6] 30.2% | viability [1, 9] 69.4% | viability [1, 10] 19.5% | viability [1, 14] 97.2% | viability [1, 17] 98.9% | viability [1, 18] 97.5% | viability [1, 20] 79.1% | viability [1, 21] 29.2% | viability [1, 22] 77.3% | viability [1, 24] 93.7% | viability [1, 25] 13.2% | viability [1, 26] 18.4% | viability [1, 27] 89.4% | viability [1, 28] 91.7% | viability [1, 29] 10.1% | viability [1, 30] 22% | viability [1, 31] 37.7% | viability [1, 32] 21.3% | viability [1, 33] 1.33% | viability [1, 34] 3.6%
inactive: viability [1, 3] 118% | viability [1, 4] 122% | viability [1, 7] 127% | viability [1, 8] 124% | viability [1, 11] 132% | viability [1, 12] 114% | viability [1, 13] 105% | viability [1, 15] 115% | viability [1, 16] 115% | viability [1, 19] 110% | viability [1, 23] 131%

CC(=O)[C@]1(O)Cc2c(O)c3c(c(O)c2[C@H](O[C@H]2C[C@H](N)[C@H](O)[C@H](C)O2)C1)C(=O)c1ccccc1C3=O
active: viability [1, 12] 73.9% | viability [1, 14] 96.9% | viability [1, 17] 74% | viability [1, 18] 36.9% | viability [1, 19] 82.5% | viability [1, 20] 7.56% | viability [1, 21] 55.5% | viability [1, 22] 12.2% | viability [1, 23] 3.18% | viability [1, 24] 1.75% | viability [1, 25] 19% | viability [1, 26] 7.09% | viability [1, 27] 1.52% | viability [1, 28] 1.48% | viability [1, 29] 9.24% | viability [1, 30] 4.04% | viability [1, 31] 3.72% | viability [1, 32] 3.03% | viability [1, 33] 4.45% | viability [1, 34] 3.64%
inactive: viability [1, 3] 107% | viability [1, 4] 103% | viability [1, 5] 110% | viability [1, 6] 115% | viability [1, 7] 105% | viability [1, 8] 107% | viability [1, 9] 107% | viability [1, 10] 112% | viability [1, 11] 104% | viability [1, 13] 110% | viability [1, 15] 148% | viability [1, 16] 112%

CO[C@H]1C[C@H](O[C@@H]2/C(C)=C\C[C@@H]3C[C@@H](C[C@]4(C=C[C@H](C)[C@@H](C(C)C)O4)O3)OC(=O)[C@@H]3C=C(C)[C@@H](O)[C@H]4OC/C(=C/C=C\[C@@H]2C)[C@]43O)O[C@@H](C)[C@H]1O[C@H]1C[C@@H](OC)[C@H](NC(C)=O)[C@H](C)O1
inactive: remaining NAD [2] 10 nM

CO[C@H]1C[C@@H]2CC[C@@H](C)[C@@](O)(O2)C(=O)C(=O)N2CCCC[C@H]2C(=O)O[C@H]([C@H](C)C[C@@H]2CC[C@@H](O)[C@H](OC)C2)CC(=O)[C@H](C)/C=C(\C)[C@@H](O)[C@H](OC)C(=O)[C@H](C)C[C@H](C)/C=C/C=C/C=C/1C
inactive: viability [1, 3] 117% | viability [1, 4] 111% | viability [1, 8] 102% | viability [1, 15] 101% | viability [1, 19] 103% | viability [1, 23] 107% | viability [1, 27] 105% | viability [1, 31] 118% | viability [1, 32] 107%
active: viability [1, 5] 87.8% | viability [1, 6] 75.2% | viability [1, 7] 99.6% | viability [1, 9] 91.5% | viability [1, 10] 64.8% | viability [1, 11] 94.9% | viability [1, 12] 95.5% | viability [1, 13] 83.5% | viability [1, 14] 62.3% | viability [1, 16] 95.6% | viability [1, 17] 87.8% | viability [1, 18] 62.5% | viability [1, 20] 89.7% | viability [1, 21] 92.1% | viability [1, 22] 60% | viability [1, 24] 97.8% | viability [1, 25] 94.8% | viability [1, 26] 63.9% | viability [1, 28] 99.2% | viability [1, 29] 93.7% | viability [1, 30] 61.2% | viability [1, 33] 65% | viability [1, 34] 61%

O=C(O)c1cc(I)ccc1NC(=O)[C@H](Cc1ccccc1)NCc1ccccc1
inactive: viability [1, 3] 126% | viability [1, 4] 116% | viability [1, 6] 102% | viability [1, 7] 129% | viability [1, 8] 111% | viability [1, 9] 107% | viability [1, 11] 133% | viability [1, 12] 118% | viability [1, 15] 119% | viability [1, 16] 116% | viability [1, 19] 124% | viability [1, 20] 116% | viability [1, 23] 134% | viability [1, 24] 111% | viability [1, 27] 132% | viability [1, 28] 115% | viability [1, 31] 126% | viability [1, 32] 112%
active: viability [1, 5] 98.3% | viability [1, 10] 99.9% | viability [1, 13] 98.6% | viability [1, 14] 97.1% | viability [1, 17] 95.6% | viability [1, 18] 99.8% | viability [1, 21] 97.8% | viability [1, 22] 92.4% | viability [1, 25] 95.5% | viability [1, 26] 85.4% | viability [1, 29] 80.7% | viability [1, 30] 77.5% | viability [1, 33] 73.4% | viability [1, 34] 81.4%
